Results on 30 compounds are retold here after PubChem BioAssay (EPA / NIEHS).

The nature of experiment [1]: APR_HepG2_CellLoss_1hr: Apredica 1-hour HepG2 Assay for Cell Loss (AID 2282668).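 Also: curves fitted both ways against DMSO so gain or loss of cells counts.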 Particulars: high-content imaging. A digest of the protocol:
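Cell number comes from high-content imaging of Hoechst-labelled nuclei in fixed HepG2 cells. Cells were exposed for 1 h to ten concentrations from 0.39 to 200 uM in 0.5% DMSO. Gain or loss was fitted against DMSO controls.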

A short description of experiment [2]: APR_HepG2_MicrotubuleCSK_1hr: Apredica 1-hour HepG2 Assay for Microtubule CSK Stabilty (AID 2282669). The settings on record: HepG2 microtubule cytoskeleton imaging, actives raise or lower the signal. The method, boiled down:
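Alpha-tubulin immunofluorescence, imaged by automated high-content microscopy with Hoechst nuclear segmentation, measured cytoskeletal change after 1 h dosing of HepG2 at 0.39–200 uM in 0.5% DMSO. Activity fitted in both directions relative to DMSO.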

Experiment [3] can be described thus: APR_HepG2_MitoticArrest_1hr: Apredica 1-hour HepG2 Assay for Mitotic Arrest (AID 2282672). Particulars: high-content imaging, actives raise or lower the signal. A digest of the protocol: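 Ten-point concentration series (0.39 to 200 uM, duplicates, 0.5% v/v DMSO) applied to human HepG2 liver cells for 1 hr. High-content imaging of phospho-histone H3 and Hoechst-stained nuclei after fixation and permeabilization; DMSO-normalised bidirectional fit.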

A short description of experiment [4]: APR_HepG2_P-H2AX_1hr: Apredica 1-hour HepG2 Assay for H2AX Phosphorylation (AID 2282673). Particulars: high-content imaging, actives raise or lower the signal. A digest of the protocol: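 Phospho-H2A.x immunofluorescence (1:200, FITC secondary) plus Hoechst nuclear stain, quantified by high-content imaging in HepG2 after 1 hr compound exposure. Ten concentrations, 0.39 to 200 uM, in duplicate with 0.5% DMSO; fit both directions against DMSO.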

Experiment [5] is described as follows: APR_HepG2_MitoMembPot_1hr: Apredica 1-hour HepG2 Assay for Mitochondrial Membrane Potential (AID 2282675). Particulars: imaging, actives raise or lower the signal. The method, boiled down:
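Mitochondrial membrane potential read as MitoTracker Red CMXRos intensity by automated imaging of fixed HepG2 cells. Dye at 250 nM for 30 min pre-fixation; compounds 0.39 to 200 uM for 1 hour, duplicate wells, 0.5% DMSO.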

Experiment [6] can be described thus: ACEA_ER_80hr: ACEA Biosciences xCELLigence Real-Time Cell Analysis on Estrogen Receptor Agonism for Proliferation (AID 2282667; active = hit-call score of the fitted dose curve at least 0.9, where 1 is the maximum). Particulars: T47D proliferation, impedance (xCELLigence), 80 h. The method, boiled down:
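Impedance readout (RT-CES) of T47D proliferation at 80 h post-dose; gain of signal vs DMSO baseline. Compounds: 8 conc, 1:4 serial, top 100 uM final, ≤0.5% DMSO; biological duplicate.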

Experiment [7] can be described thus: APR_HepG2_CellCycleArrest_1hr: Apredica 1-hour HepG2 Assay for Cell Cycle Arrest (AID 2282666). The settings on record: high-content imaging, actives raise or lower the signal. A digest of the protocol:
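Cell cycle arrest scored from nuclear DNA content (Hoechst 33342) using high-content imaging of fixed HepG2 cells after 1 h treatment across 0.39–200 uM, in duplicate. Gain or loss fitted relative to 0.5% DMSO.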

Experiment [8] can be described thus: APR_HepG2_NuclearSize_1hr: Apredica 1-hour HepG2 Assay for Nuclear Size (AID 2282670). The settings on record: high-content imaging, actives raise or lower the signal. A digest of the protocol: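 Nuclear size measured by high-content imaging of Hoechst 33342 nuclear stain after formaldehyde fixation; human HepG2 line exposed 1 hr to compounds at 0.39–200 uM in 0.5% DMSO, with bidirectional curve fitting relative to DMSO.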

Experiment [9] is described as follows: APR_HepG2_MitoMass_1hr: Apredica 1-hour HepG2 Assay for Mitochondrial Mass (AID 2282674). The settings on record: high-content imaging, actives raise or lower the signal. A digest of the protocol:
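Mitochondrial mass is taken from MitoTracker Red CMXRos (250 nM, 30 min, pre-fixation) fluorescence imaged at 20x in HepG2 cells. Exposure lasted 1 hr across ten concentrations, 0.39 to 200 uM, 0.5% DMSO; DMSO baseline, bidirectional fitting.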

Experiment [10] in a line: APR_HepG2_p53Act_1hr: Apredica 1-hour HepG2 Assay for p53 Activation (AID 2282671). Particulars: high-content imaging, actives raise or lower the signal. A digest of the protocol:
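After 1 h exposure (0.39–200 uM, 0.5% DMSO final, duplicates), fixed HepG2 cells were labelled with anti-p53 antibody plus Hoechst nuclear stain. Fluorescence quantified by automated 20x imaging; changes fitted in both directions against DMSO.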

Results filed as inconclusive are left out. Calls of active or inactive are those of the source. The calls were made as follows, unless noted: active = hit-call score of the fitted dose curve at least 0.9, where 1 is the maximum; inactive = score below 0.9.

For `CCS(=O)(=O)c1cccnc1S(=O)(=O)NC(=O)Nc1nc(OC)cc(OC)n1`, the compound was classed as inactive in experiment [1], in [2], in [3], in experiment [4] and in [5].
As to `CCCN(CCC)c1c([N+](=O)[O-])cc(C(F)(F)F)cc1[N+](=O)[O-]`, the result in experiment [6], in experiment [3], in experiment [4] and in [5] was inactive.
Take `O=S1OCC2C(CO1)C1(Cl)C(Cl)=C(Cl)C2(Cl)C1(Cl)Cl` (stereo unspecified): the compound was classed as inactive in [7], in [2], in experiment [8], in [3], in experiment [4] and in experiment [9]. In addition, in experiment [5], the AC50 was 118 µM (active).
For `Cc1cc(C)nc(NC(=O)NS(=O)(=O)c2ccccc2C(=O)OC2COC2)n1`, the call in experiment [2], in experiment [3], in [4] and in [5] was inactive.
On to `COP(=S)(OC)Oc1ccc(SC)c(C)c1`, for which the compound was called inactive in experiment [3] and in experiment [4]. In experiment [5], the AC50 was 59.1 µM (active).
For the compound `CC(C)OC(=O)Nc1cccc(Cl)c1`, the outcome in [1], in experiment [3], in [4] and in experiment [5] was inactive.
Take `CNC(=O)Oc1cccc(N=CN(C)C)c1`: the call in experiment [8], in experiment [3], in [4], in experiment [9] and in experiment [5] was inactive.
`COc1cc(OC)nc(NC(=O)NS(=O)(=O)c2cc(NC=O)ccc2C(=O)N(C)C)n1`: the compound was called inactive in experiment [3], in [4], in experiment [9] and in experiment [5].
For `ClC1C(Cl)C(Cl)C(Cl)C(Cl)C1Cl` (stereo unspecified), the result in [10], in experiment [3], in experiment [4] and in experiment [5] was inactive.
Turning to `OCCOc1ccccc1`, the compound was called inactive in experiment [1], in experiment [3], in experiment [4] and in experiment [5].
With `O=C1c2ccccc2C(=O)N1SC(Cl)(Cl)Cl`, the compound was called inactive in experiment [3], in experiment [4] and in experiment [5].
Regarding `O=C(O)COc1ccc(Cl)cc1Cl`, the call in experiment [1], in experiment [3], in experiment [4] and in experiment [5] was inactive.
As to `CCN(CC)C(=O)SCc1ccc(Cl)cc1`, the call in experiment [3], in experiment [4], in experiment [9] and in experiment [5] was inactive.
In the case of `CC[C@H](C)[C@H]1O[C@]2(C=C[C@@H]1C)C[C@@H]1C[C@@H](C/C=C(\C)[C@@H](O[C@H]3C[C@H](OC)[C@@H](O[C@H]4C[C@H](OC)[C@@H](O)[C@H](C)O4)[C@H](C)O3)[C@@H](C)/C=C/C=C3\CO[C@@H]4[C@H](O)C(C)=C[C@@H](C(=O)O1)[C@]34O)O2` (tested in a mixture with another compound), the compound was classed as inactive in experiment [8] and in experiment [5]. In addition, the concentration at half-maximal activity (AC50) was 12.6 µM (active) in experiment [3] and 22.5 µM (active) in experiment [4].
On to `CCC(C)(C)C(=O)OC1=C(c2ccc(Cl)cc2Cl)C(=O)OC12CCCCC2`, for which the compound was called inactive in experiment [2], in [3], in experiment [4], in experiment [9] and in experiment [5].
As to `CN1CSC(=S)N(C)C1`, the result in experiment [2], in [3], in experiment [4] and in [5] was inactive.
In the case of `CC(C)N(C(=O)COc1nnc(C(F)(F)F)s1)c1ccc(F)cc1`, the compound was called inactive in experiment [2], in experiment [3], in [4] and in experiment [5].
In the case of `O=C(Nc1ccccc1)Nc1cnns1`, the outcome in experiment [3] and in experiment [4] was inactive. Further, in [5], the AC50 was 76.2 µM (active).
As for `Oc1ccc(Cl)cc1Cc1ccccc1`, the call in experiment [2], in [3], in [9] and in [5] was inactive. Moreover, the half-maximal activity concentration (AC50) in [4] is 110 µM (active).
In the case of `CCc1ccc(C(=O)NN(C(=O)c2cc(C)cc(C)c2)C(C)(C)C)cc1`, the compound was called inactive in experiment [8], in experiment [3], in experiment [4] and in experiment [5].
For the compound `N#Cc1c(Cl)c(Cl)c(Cl)c(C#N)c1Cl`, in experiment [8], the result was inactive. Further, the values for the AC50 in [3], in [4] and in experiment [5] were 8.28 µM (active), 3.46 µM (active) and 61.5 µM (active), respectively.
Take `C[C@H]1[C@H](c2ccc(Cl)cc2)SC(=O)N1C(=O)NC1CCCCC1`: the outcome in experiment [3], in [4] and in experiment [5] was inactive.
For `COC(=O)c1ccccc1S(=O)(=O)NC(=O)N(C)c1nc(C)nc(OC)n1`, the result in [3], in [4] and in [5] was inactive.
`[2H]C1([2H])[n+]2ccccc2-c2cccc[n+]2C1([2H])[2H]`: the compound was called inactive in experiment [8], in experiment [3], in experiment [4] and in experiment [5].
Regarding `O=[N+]([O-])c1c(Cl)c(Cl)c(Cl)c(Cl)c1Cl`, the result in [3], in experiment [4] and in experiment [5] was inactive.
In the case of `CCOCN(C(=O)CCl)c1c(C)cccc1CC`, the call in [3], in [4], in experiment [9] and in experiment [5] was inactive.
Regarding `Oc1cc(Cl)ccc1Oc1ccc(Cl)cc1Cl`, the concentration at half-maximal activity (AC50) in experiment [8] was 158 µM (active); in experiment [4] it was 99.8 µM (active). Besides, the call in experiment [3] and in experiment [5] was inactive.
`COc1nn(CSP(=S)(OC)OC)c(=O)s1`: the outcome in experiment [8], in [3], in experiment [4] and in experiment [5] was inactive.
Regarding `CC1(c2ccc(Oc3ccccc3)cc2)OC(=O)N(Nc2ccccc2)C1=O` (stereo unspecified), the outcome in experiment [3], in experiment [4], in experiment [9] and in [5] was inactive.
Take `O=C(O)CCCOc1ccc(Cl)cc1Cl`: the compound was classed as inactive in [1], in experiment [3], in experiment [4] and in experiment [5].

The AC50 is the concentration giving half of the maximal activity seen.
